According to article PMC7862700, “An all-to-all approach to the identification of sequence-specific readers for epigenetic DNA modifications on cytosine”:

Key:
Test in all cases: DAPPL (digital affinity profiling via proximity ligation, sequencing); 10 mM Tris-HCl pH 7.5, 50 mM NaCl, 1 mM DTT, 4% glycerol, room temperature, 30 min; GST-TFs on glutathione beads, 16-mer random dsDNA library, 0.1% formaldehyde crosslink after washing; high values mean tight binding
Details in all cases: protein: recombinant; tags: N-terminal GST; dsDNA, one strand shown
[1] = molecular target: T1, FLI1 (Homo sapiens, UniProt Q01543 1-452)
T1 sequence: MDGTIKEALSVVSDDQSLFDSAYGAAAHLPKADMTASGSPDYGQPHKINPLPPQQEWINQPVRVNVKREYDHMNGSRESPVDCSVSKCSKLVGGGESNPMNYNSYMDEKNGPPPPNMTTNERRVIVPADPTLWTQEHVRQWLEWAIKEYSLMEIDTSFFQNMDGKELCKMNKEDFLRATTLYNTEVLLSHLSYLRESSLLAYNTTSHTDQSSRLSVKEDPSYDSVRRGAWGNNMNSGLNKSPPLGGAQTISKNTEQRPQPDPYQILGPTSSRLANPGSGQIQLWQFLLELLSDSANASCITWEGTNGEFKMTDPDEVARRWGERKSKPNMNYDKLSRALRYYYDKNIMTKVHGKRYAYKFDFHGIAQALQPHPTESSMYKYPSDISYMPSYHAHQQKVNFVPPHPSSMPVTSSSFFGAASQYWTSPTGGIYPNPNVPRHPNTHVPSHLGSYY
Procedure, shortened: (§1)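 Human transcription factors fused to GST were expressed in yeast, captured on glutathione beads, given DNA barcodes and pooled with a GST-only negative control. Pools were incubated with 200 nmole of a 16-mer random double-stranded DNA library in Tris/NaCl/DTT/glycerol buffer at room temperature for 30 min. They were then washed, crosslinked with 0.1% formaldehyde, proximity-ligated (BsaI/T4 ligase, 1 h, 37 °C), PCR-amplified and sequenced on an Illumina NextSeq500. Binding signal is each 6-mer's read frequency for a factor divided by its frequency for the GST control.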

[2] = molecular target: T2, ELK1 (Homo sapiens, UniProt P19419 1-428)
T2 sequence: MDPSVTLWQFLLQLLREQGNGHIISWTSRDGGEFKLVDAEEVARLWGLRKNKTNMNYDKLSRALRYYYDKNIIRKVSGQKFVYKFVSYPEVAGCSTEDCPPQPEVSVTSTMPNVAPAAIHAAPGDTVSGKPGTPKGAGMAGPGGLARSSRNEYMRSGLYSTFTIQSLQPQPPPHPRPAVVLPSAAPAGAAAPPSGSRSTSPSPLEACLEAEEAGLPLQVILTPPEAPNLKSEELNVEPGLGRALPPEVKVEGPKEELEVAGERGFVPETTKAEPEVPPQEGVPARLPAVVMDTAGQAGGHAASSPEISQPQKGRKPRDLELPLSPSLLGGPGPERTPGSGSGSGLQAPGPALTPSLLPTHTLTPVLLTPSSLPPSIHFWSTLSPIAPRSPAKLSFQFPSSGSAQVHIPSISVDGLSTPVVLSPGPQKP
Procedure, shortened: as §1

[3] = molecular target: T3, GABPA (Homo sapiens, UniProt Q06546 1-454)
T3 sequence: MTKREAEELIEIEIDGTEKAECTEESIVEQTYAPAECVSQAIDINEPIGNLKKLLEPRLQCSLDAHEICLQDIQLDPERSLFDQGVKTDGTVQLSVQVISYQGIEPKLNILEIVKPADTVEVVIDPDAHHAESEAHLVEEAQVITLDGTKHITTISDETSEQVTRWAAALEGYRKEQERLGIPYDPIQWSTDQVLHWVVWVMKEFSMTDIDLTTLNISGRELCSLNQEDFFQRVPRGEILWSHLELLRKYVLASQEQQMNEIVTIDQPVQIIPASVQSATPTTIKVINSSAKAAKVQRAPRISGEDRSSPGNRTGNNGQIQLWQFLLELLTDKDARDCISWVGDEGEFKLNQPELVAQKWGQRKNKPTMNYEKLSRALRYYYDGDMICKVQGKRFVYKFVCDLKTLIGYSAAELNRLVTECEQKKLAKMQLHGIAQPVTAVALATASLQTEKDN
Procedure, shortened: as §1

[4] = molecular target: T4, ERG (Homo sapiens, UniProt P11308 1-479)
T4 sequence: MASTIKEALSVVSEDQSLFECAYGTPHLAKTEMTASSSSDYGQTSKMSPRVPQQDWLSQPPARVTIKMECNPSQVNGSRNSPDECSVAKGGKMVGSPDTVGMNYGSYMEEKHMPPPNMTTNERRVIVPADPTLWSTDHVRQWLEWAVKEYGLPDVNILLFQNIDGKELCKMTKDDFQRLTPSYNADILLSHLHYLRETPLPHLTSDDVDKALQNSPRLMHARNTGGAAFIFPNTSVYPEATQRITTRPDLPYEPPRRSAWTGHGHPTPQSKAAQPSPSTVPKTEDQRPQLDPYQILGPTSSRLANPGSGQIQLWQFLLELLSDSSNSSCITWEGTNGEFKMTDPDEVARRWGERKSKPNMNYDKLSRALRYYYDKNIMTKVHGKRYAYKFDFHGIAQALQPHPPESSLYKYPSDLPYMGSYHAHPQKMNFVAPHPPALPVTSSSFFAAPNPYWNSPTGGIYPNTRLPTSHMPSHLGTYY
Procedure, shortened: as §1

[5] = molecular target: ELF1 (Homo sapiens, UniProt P32519 1-619)
Procedure, shortened: as §1

[6] = molecular target: T5, EHF (Homo sapiens, UniProt Q9NZC4 1-300)
T5 sequence: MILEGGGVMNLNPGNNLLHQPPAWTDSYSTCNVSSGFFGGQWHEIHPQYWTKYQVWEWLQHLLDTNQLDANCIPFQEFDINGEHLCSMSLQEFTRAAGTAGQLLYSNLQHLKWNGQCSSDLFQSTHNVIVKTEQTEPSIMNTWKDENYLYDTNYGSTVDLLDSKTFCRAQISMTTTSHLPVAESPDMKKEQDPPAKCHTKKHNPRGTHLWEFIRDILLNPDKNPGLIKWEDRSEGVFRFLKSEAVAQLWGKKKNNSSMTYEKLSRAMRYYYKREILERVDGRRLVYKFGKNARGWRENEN
Procedure, shortened: as §1

[7] = molecular target: SPIB (Homo sapiens, UniProt Q01892 1-262)
Procedure, shortened: as §1

[8] = molecular target: T6, ELK3 (Homo sapiens, UniProt P41970 1-407)
T6 sequence: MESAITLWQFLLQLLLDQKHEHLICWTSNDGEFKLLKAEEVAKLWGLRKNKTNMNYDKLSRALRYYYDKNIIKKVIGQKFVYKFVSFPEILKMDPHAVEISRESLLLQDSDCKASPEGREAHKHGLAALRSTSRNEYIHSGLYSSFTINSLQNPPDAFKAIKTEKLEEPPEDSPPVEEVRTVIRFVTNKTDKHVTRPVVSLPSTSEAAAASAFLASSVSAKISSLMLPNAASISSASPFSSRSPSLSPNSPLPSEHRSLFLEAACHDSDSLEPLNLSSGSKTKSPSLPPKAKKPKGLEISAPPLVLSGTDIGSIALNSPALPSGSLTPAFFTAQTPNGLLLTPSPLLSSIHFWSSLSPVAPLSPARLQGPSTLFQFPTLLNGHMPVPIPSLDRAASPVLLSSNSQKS
Procedure, shortened: as §1

[9] = molecular target: T7, SPIC (Homo sapiens, UniProt Q8N5J4 1-248)
T7 sequence: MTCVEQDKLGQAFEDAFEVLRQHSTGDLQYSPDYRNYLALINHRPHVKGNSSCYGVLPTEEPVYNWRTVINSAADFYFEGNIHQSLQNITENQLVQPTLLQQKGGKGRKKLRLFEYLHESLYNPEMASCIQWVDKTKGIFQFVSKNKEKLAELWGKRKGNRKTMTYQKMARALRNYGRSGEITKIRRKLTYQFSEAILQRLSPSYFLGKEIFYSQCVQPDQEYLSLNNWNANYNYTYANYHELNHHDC
Procedure, shortened: as §1

[10] = molecular target: ELF4 (Homo sapiens, UniProt Q99607 1-663)
Procedure, shortened: as §1

Chain of ELF1 (P32519 whole entry): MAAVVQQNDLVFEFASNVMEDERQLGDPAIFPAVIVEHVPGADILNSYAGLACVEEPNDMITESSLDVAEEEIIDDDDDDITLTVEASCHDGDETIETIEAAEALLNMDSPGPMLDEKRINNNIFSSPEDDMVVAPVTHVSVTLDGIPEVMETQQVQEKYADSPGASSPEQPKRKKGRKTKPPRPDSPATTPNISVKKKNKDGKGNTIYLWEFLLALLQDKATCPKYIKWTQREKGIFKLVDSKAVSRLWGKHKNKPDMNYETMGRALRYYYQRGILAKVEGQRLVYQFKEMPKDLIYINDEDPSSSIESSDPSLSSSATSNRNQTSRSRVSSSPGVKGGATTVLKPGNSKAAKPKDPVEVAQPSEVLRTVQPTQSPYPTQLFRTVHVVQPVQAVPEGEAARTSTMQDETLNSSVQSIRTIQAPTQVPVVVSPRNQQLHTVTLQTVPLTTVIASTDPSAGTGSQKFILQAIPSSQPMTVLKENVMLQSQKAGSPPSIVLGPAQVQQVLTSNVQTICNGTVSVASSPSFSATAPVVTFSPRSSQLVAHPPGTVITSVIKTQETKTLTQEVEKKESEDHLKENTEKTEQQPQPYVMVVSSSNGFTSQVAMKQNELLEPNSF
Chain of SPIB (Q01892 whole entry): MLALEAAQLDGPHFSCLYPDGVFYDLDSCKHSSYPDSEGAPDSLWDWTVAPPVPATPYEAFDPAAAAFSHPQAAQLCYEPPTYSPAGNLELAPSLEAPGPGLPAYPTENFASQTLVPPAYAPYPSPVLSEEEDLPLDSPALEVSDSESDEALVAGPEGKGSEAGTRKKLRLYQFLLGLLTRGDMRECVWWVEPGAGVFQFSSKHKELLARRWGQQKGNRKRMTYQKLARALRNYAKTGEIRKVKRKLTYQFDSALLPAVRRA
Chain of ELF4 (Q99607 whole entry): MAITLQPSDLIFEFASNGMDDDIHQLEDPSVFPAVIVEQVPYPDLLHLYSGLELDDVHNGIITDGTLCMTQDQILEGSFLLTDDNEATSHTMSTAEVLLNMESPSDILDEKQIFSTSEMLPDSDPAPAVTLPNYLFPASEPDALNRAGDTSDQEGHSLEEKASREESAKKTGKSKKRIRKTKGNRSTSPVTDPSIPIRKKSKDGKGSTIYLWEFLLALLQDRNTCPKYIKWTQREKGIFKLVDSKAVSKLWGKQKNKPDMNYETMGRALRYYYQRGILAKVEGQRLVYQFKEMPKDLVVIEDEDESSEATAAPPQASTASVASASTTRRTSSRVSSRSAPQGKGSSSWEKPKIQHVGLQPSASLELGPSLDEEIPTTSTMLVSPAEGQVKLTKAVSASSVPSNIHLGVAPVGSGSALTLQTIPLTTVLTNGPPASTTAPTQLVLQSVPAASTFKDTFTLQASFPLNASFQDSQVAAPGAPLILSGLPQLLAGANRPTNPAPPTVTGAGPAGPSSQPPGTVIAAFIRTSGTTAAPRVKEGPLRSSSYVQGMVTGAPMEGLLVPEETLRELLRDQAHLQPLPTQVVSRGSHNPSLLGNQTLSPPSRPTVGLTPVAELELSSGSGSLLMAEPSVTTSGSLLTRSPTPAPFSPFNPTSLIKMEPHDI

TGATTA
binding signal [1]: 1.07 fold enrichment (6-mer frequency, TF over GST control)
binding signal [2]: 1.17 fold enrichment (6-mer frequency, TF over GST control)
binding signal [3]: 1.1 fold enrichment (6-mer frequency, TF over GST control)
binding signal [4]: 1.02 fold enrichment (6-mer frequency, TF over GST control)
binding signal [5]: 1.09 fold enrichment (6-mer frequency, TF over GST control)
binding signal [6]: 1.11 fold enrichment (6-mer frequency, TF over GST control)
binding signal [7]: 1.07 fold enrichment (6-mer frequency, TF over GST control)
binding signal [8]: 1.07 fold enrichment (6-mer frequency, TF over GST control)
binding signal [9]: 1.17 fold enrichment (6-mer frequency, TF over GST control)
binding signal [10]: 1.07 fold enrichment (6-mer frequency, TF over GST control)
